EPAC2 ag – agonists of human EPAC2 (RAPGEF4); EPAC2 activation, biochemical qHTS; response scale: 100% = 6.5 mM cAMP response; Potency, µM (titrated, usually from 154 µM), for inactives: at the highest dose activation, usual class: activators; 0.079% of 360,000 active; AID 720711; further: nearly all actives have a fitted effect of over 50% in size
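qHTS, titration series. 100 nM EPAC2 / 250 nM Rap1B-BODIPY-GDP / 50 uM GDP; RT; ex 480/em 540 nm, 5-min reads to 30 min. Norm. to 6.5 mM cAMP = activation.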
USP1 inh – blocks the human USP1/UAF1 deubiquitinase complex; Potency, µM (highest dose often 57.1 µM), without a hit: top-dose activity change, negative = inhibition, usual class: inhibitors; recombinant USP1/UAF1, Ub-Rhodamine cleavage fluorescence; AID 743255; 0.23% of 390,000 active; further: on the % scale 0 is the no-effect control and ±100 the full control effect; nearly all actives have a fitted effect of over 60% in size
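In this screen, compounds sit with the deubiquitinase complex (1nM) for 15 min at room temperature before Ub-Rho is added at 150nM final. Fluorescence rise is then followed for 6 reads every 60 seconds.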
EPAC1 ag – activates human EPAC1 exchange factor | Potency, µM (series often up to 154 µM), for inactives: top-dose activation, most hits filed as activators | 0.073% of 360,000 active | EPAC1 agonist qHTS, biochemical assay; response scale: 100% = response to 6.5 mM cAMP; further: nearly all actives have a fitted effect of over 60% in size
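Normalized to 6.5 mM cAMP, activity reflects EPAC1-catalysed release of BODIPY-GDP from Rap1B, followed kinetically over 30 min at 480 nm excitation, 540 nm emission. Reaction contained 100 nM EPAC1, 250 nM Rap1B-BODIPY-GDP, 50 uM GDP.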
EPAC1 antagonist – blocks human EPAC1 exchange factor | O95398 | EPAC1 GEF assay, Rap1b-BODIPY-GDP exchange fluorescence | Potency, µM (highest dose often 115 µM), inactives show top-dose activity change, negative = inhibition, usual class: inhibitors | 0.14% of 360,000 active;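 further: plate controls were vehicle for no effect and positive control for full effect; nearly all actives have a fitted effect of over 50% in size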
EPAC2 antagonist – blocks human EPAC2 exchange factor. Potency, µM (highest dose often 114 µM), for the others: at the top dose activity, negative = inhibition, usual class: inhibitors. 0.18% of 360,000 active. EPAC2 GEF exchange of Rap1B-BODIPY-GDP, fluorescence. AID 720708; further: on the % scale 0 is the no-effect control and ±100 the full control effect; nearly all actives have a fitted effect of over 45% in size
GLP1R cytotox – cytotoxicity counter-screen for GLP-1 receptor inverse agonists. AID 624418. HEK293 cAMP-luciferase reporter cells, luminescence, 24 h. Potency, µM (doses to about 38.3 µM), inactives show top-dose activity change, negative = inhibition, actives largely listed as inhibitors. 0.13% of 410,000 active;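 further: loss of luciferase light is scored as toxicity; on the % scale 0 is the no-effect control and ±100 the full control effect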
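Here, cytotoxicity is scored as loss of luminescence. The MLSMR collection was tested on cells seeded in medium containing 10% Nu serum, with a 24 hr compound exposure preceded by 12 hours of culture.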
The depositor's hits bear a star. Shown are actives, neighbours in structure and some others; about 0.55% of the full set was active somewhere. The call rests on the fitted dose curve; in most records, active means well fitted curve in the direction sought with a large enough effect; inconclusive means small, poorly fitted or top-dose-only effect, or another doubt; inactive means no such curve, though single readings can be large; an effect the other way counts as inactive or inconclusive. Potency means the concentration at half of the fitted maximal effect.

CCn1c(=O)n(CC)c2cc(N3CCCCC3)c(NC(=O)Nc3cc(Cl)ccc3OC)cc21 was read as USP1 inh -10% and GLP1R cytotox -16%.
For CNc1snc(C)c1C(=O)OCC(=O)Nc1ccc(C)cc1F the results were EPAC2 ag -8%, USP1 inh -23%, EPAC1 ag 56µM*, EPAC1 antagonist -8%, EPAC2 antagonist -3% and GLP1R cytotox 10%.
O=C1C=C(Nc2ccccc2C(=O)O)c2ccccc2C1=O was read as EPAC2 ag -1%, USP1 inh 7.9µM*, EPAC1 ag -8%, EPAC1 antagonist -11%, EPAC2 antagonist inconclusive and GLP1R cytotox inconclusive.
Screening O=C(NC(=S)Nc1ccccc1)c1cc(-c2ccccc2)nc2ccccc12 returned EPAC2 ag 4%, USP1 inh -3%, EPAC1 ag 6%, EPAC1 antagonist -1%, EPAC2 antagonist -6% and GLP1R cytotox 14%.
Screening CCCCc1ccc(NC(=O)CSc2nc(=O)[nH]c3c2CCCC3)cc1 returned USP1 inh inconclusive and GLP1R cytotox 7%.
COc1cc(/C=C(\C#N)c2nc3ccccc3s2)cc([N+](=O)[O-])c1O was read as EPAC2 ag 13%, USP1 inh -22%, EPAC1 ag -7%, EPAC1 antagonist 79µM*, EPAC2 antagonist inconclusive and GLP1R cytotox inconclusive.
`Cc1ccc(Nc2nc3ccccc3c3nncn23)cc1C` gave USP1 inh -24% and GLP1R cytotox 2%.
Cc1ccc(N2C(=O)CS(=O)(=O)C23C(=O)N(Cc2ccccc2C)c2ccccc23)cc1Cl (centres undefined) was read as USP1 inh -15% and GLP1R cytotox 4%.
COc1cc2c3nnc(-c4ccc(F)cc4)c-3cn(Cc3ccc(C)cc3)c2cc1OC was read as EPAC2 ag -52%, USP1 inh 32µM*, EPAC1 ag -51%, EPAC1 antagonist 36%, EPAC2 antagonist 76% and GLP1R cytotox -4%.
Screening CCc1ccc(NC(=O)Cn2c(=O)n(-c3ccc(OC)cc3)c(=O)c3ccc(C(=O)NCc4ccc(C)cc4)cc32)cc1 returned USP1 inh 4% and GLP1R cytotox 0%.
`COc1cc(/C=C/C(=O)O)ccc1OS(=O)(=O)c1c(C)c(C)cc(C)c1C` gave EPAC2 ag 8%, USP1 inh -9%, EPAC1 ag -4%, EPAC1 antagonist -6%, EPAC2 antagonist -4% and GLP1R cytotox 1%.
Screening CCC(CO)Oc1cc(NCc2ccccc2)c2ncn(C(C)C)c2c1 (centres undefined) returned EPAC2 ag 7%, USP1 inh inconclusive, EPAC1 ag -10%, EPAC1 antagonist 3%, EPAC2 antagonist 2% and GLP1R cytotox -23%.
CSc1nc(N2CCOCC2)c2c3c(sc2n1)CCCC3 was read as EPAC2 ag 3%, USP1 inh -22%, EPAC1 ag 5%, EPAC1 antagonist -10%, EPAC2 antagonist 18µM* and GLP1R cytotox -1%.
O=C(O)Cc1ccc(C(=O)c2ccc(Cl)cc2Cl)s1 was read as EPAC2 ag -1%, USP1 inh -11%, EPAC1 ag -7%, EPAC1 antagonist -20%, EPAC2 antagonist 35µM* and GLP1R cytotox 3%.
Screening Cc1nn(C)c(Nc2ccc(Br)cc2)c1Br returned EPAC2 ag -7%, USP1 inh -10%, EPAC1 ag -10%, EPAC1 antagonist inconclusive, EPAC2 antagonist inconclusive and GLP1R cytotox -19%.
Cc1ccc(C)c(CNC(=O)c2ccc3c(c2)nc2n3CCCCC2)c1 was read as USP1 inh 5% and GLP1R cytotox -20%.
`O=C(COc1ccccc1C(=O)N/N=C\c1ccc(O)c(O)c1)N/N=C/c1ccc(O)c(O)c1` gave EPAC2 ag -5%, USP1 inh -12%, EPAC1 ag -9%, EPAC1 antagonist 10µM*, EPAC2 antagonist 10% and GLP1R cytotox inconclusive.
`CCOC(=O)N1CCN(c2nc(C(F)(F)F)nc3c(C)cc(C)cc23)CC1` gave EPAC2 ag 9%, USP1 inh -16%, EPAC1 ag -1%, EPAC1 antagonist -12%, EPAC2 antagonist -20% and GLP1R cytotox 0%.
`Cc1cc(Nc2ccccc2)n(-c2nc3ccccc3[nH]2)n1` gave EPAC2 ag 6.3µM*, USP1 inh -17%, EPAC1 ag 8%, EPAC1 antagonist -10%, EPAC2 antagonist 8% and GLP1R cytotox inconclusive.
COc1ccc(CNC(=S)Nc2cc(C)ccc2C)cc1 was read as EPAC2 ag 0%, USP1 inh -2%, EPAC1 ag 8%, EPAC1 antagonist -7%, EPAC2 antagonist -1% and GLP1R cytotox -22%.
O=C1N/C(=N\N=C\c2ccco2)SC1Cc1ccccc1[N+](=O)[O-] (centres undefined) was read as EPAC2 ag 6%, USP1 inh 1%, EPAC1 ag 2%, EPAC1 antagonist 15%, EPAC2 antagonist -30% and GLP1R cytotox 4µM*.
Screening CCc1ccccc1NS(=O)(=O)c1ccc2c(c1)OCC(C(=O)N1CCCC1)O2 (centres undefined) returned USP1 inh -9% and GLP1R cytotox -1%.
For COc1cc(CN(C(=O)c2ccc(OC(C)C)cc2)c2ccccn2)cc(OC)c1OC the results were USP1 inh 1% and GLP1R cytotox 5%.
Screening CCS(=O)(=O)Nc1cc(-c2cn3ccc(C)cc3n2)ccc1C returned USP1 inh -26% and GLP1R cytotox -2%.
Screening C/C(=N\NC(=O)c1cc2ccccc2cc1O)c1cc2ccccc2o1 returned EPAC2 ag -7%, USP1 inh inconclusive, EPAC1 ag 5%, EPAC1 antagonist 50µM*, EPAC2 antagonist 6% and GLP1R cytotox -1%.
Screening CCOc1ccc(Br)cc1C1=NN(C(C)=O)C(c2ccc([N+](=O)[O-])s2)O1 (centres undefined) returned EPAC2 ag 17%, USP1 inh 22µM*, EPAC1 ag 4%, EPAC1 antagonist -20%, EPAC2 antagonist -13% and GLP1R cytotox -21%.
